Read-out in assay [1]: TIMP metallopeptidase inhibitor 2 (TIMP2), TIMP2 (gene 7077)
Kind of assay: BSK_KF3CT_TIMP2: BioMAP Diversity Plus: KF3CT Assay for TIMP metallopeptidase inhibitor 2 (TIMP2) Biomarker Activity (AID 2283071). The following applies: primary human keratinocytes with fibroblasts; actives raise or lower the signal. The method in brief:
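Co-culture of human primary keratinocytes and foreskin fibroblasts, measured 24 h after chemical dosing. TIMP-2 quantified by ELISA and fitted in both directions relative to DMSO. Cytotoxicity checked in parallel cultures by SRB total-protein staining.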

Read-out in assay [2]: Transforming growth factor beta 1 (TGFb1), TGFB1 (gene 7040)
Kind of assay: BSK_KF3CT_TGFb1: BioMAP Diversity Plus: KF3CT Assay for Transforming growth factor beta 1 (TGFb1) Biomarker Activity (AID 2283072). The settings on record: primary human keratinocytes with fibroblasts; actives raise or lower the signal. The method in brief: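 Human keratinocyte/foreskin fibroblast co-culture; TGF-b1 measured by ELISA 24 h after dosing, fitted bidirectionally versus DMSO. Cytotoxicity checked in parallel cultures by total protein (SRB staining, 560 nm).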

Read-out in assay [3]: C-C motif chemokine 2 (Homo sapiens) (UniProt P13500)
In words: BSK_KF3CT_MCP1: BioMAP Diversity Plus: KF3CT Assay for Monocyte Chemoattractant Protein 1 (MCP1/CCL2) Biomarker Activity (AID 2283073). The settings on record: primary human keratinocytes with fibroblasts; actives raise or lower the signal. Put shortly:
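Human keratinocyte plus foreskin fibroblast primary co-culture exposed to chemical for 24 h. MCP-1 levels measured by ELISA. Bidirectional curve fitting relative to DMSO negative control as baseline.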

Read-out in assay [4]: Matrix Metallopeptidase 9 (MMP9), MMP9 (gene 4318)
In words: BSK_KF3CT_MMP9: BioMAP Diversity Plus: KF3CT Assay for Matrix Metallopeptidase 9 (MMP9) Biomarker Activity (AID 2283074). The following applies: primary human keratinocytes with fibroblasts; actives raise or lower the signal. The method in brief: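 Human keratinocyte and foreskin fibroblast co-culture exposed to chemicals for 24 h; MMP9 biomarker measured by ELISA, bidirectional fitting relative to DMSO; cytotoxicity tracked by SRB total protein staining in parallel cultures.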

Read-out in assay [5]: urokinase plasminogen activator (uPA), PLAU (gene 5328)
Kind of assay: BSK_KF3CT_uPA: BioMAP Diversity Plus: KF3CT Assay for urokinase plasminogen activator (uPA) Biomarker Activity (AID 2283075). The following applies: primary human keratinocytes with fibroblasts; actives raise or lower the signal. Put shortly: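 Primary human keratinocyte/foreskin fibroblast co-culture exposed to chemical; uPA measured by ELISA at 24 h. Bidirectional fit versus DMSO, with parallel SRB total-protein staining for cytotoxicity.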

Read-out in assay [6]: CD40, CD40 (gene 958)
Kind of assay: BSK_LPS_CD40: BioMAP Diversity Plus: LPS Assay for CD40 Biomarker Activity (AID 2283076). The following applies: primary human HUVEC with PBMC; actives raise or lower the signal. The method in brief: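 Primary human umbilical vein endothelial cells co-cultured with peripheral blood mononuclear cells, LPS-stimulated, were dosed with chemical and read 24 h later. CD40 levels were measured by ELISA and fitted bidirectionally against DMSO as negative control and baseline.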

Read-out in assay [7]: E-selectin (Homo sapiens) (UniProt P16581)
In words: BSK_LPS_Eselectin: BioMAP Diversity Plus: LPS Assay for Eselectin Biomarker Activity (AID 2283077). The following applies: primary human HUVEC with PBMC; actives raise or lower the signal. The method in brief:
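Human umbilical vein endothelial cells co-cultured with peripheral blood mononuclear cells under LPS stimulation; E-selectin measured by ELISA 24 h after chemical dosing. Activity fitted bidirectionally against DMSO as negative control and baseline.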

Read-out in assay [8]: Interleukin-8 (IL8), CXCL8 (gene 3576)
Kind of assay: BSK_LPS_IL8: BioMAP Diversity Plus: LPS Assay for Interleukin-8 (IL8) Biomarker Activity (AID 2283078). The settings on record: primary human HUVEC with PBMC; actives raise or lower the signal. Put shortly:
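Human umbilical vein endothelial cells co-cultured with PBMC were stimulated with LPS; IL-8 levels were measured by ELISA 24 h after chemical dosing. Activity was fitted bidirectionally against DMSO as negative control and baseline.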

The nature of assay [9]: BSK_LPS_SRB: Viability Assessment in the BioMAP Diversity Plus: LPS Assay (AID 2283079).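 Note: total protein by sulforhodamine B absorbance as a cytotoxicity measure; measured one day after compound addition; fitted in both directions against DMSO so loss or gain of signal counts.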 The settings on record: primary human HUVEC with PBMC. The method in brief: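 Human umbilical vein endothelial cells co-cultured with PBMC (LPS system) were dosed for 24 h. Total protein was stained with 0.1% sulforhodamine B after 10% TCA fixation, read at 560 nm, and fitted bidirectionally against DMSO baseline.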

Read-out in assay [10]: Interleukin-1 alpha (IL1a), IL1A (gene 3552)
In words: BSK_LPS_IL1a: BioMAP Diversity Plus: LPS Assay for Interleukin-1 alpha (IL1a) Biomarker Activity (AID 2283080). The settings on record: primary human HUVEC with PBMC; actives raise or lower the signal. The method in brief: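 Human umbilical vein endothelial cells co-cultured with peripheral blood mononuclear cells were LPS-stimulated and exposed to test chemicals for 24 h. IL-1 alpha was quantified by ELISA, with bidirectional curve fitting against DMSO as the negative control and baseline.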

Read-out in assay [11]: Monocyte Chemoattractant Protein-1 (MCP1), CCL2 (gene 6347)
In words: BSK_LPS_MCP1: BioMAP Diversity Plus: LPS Assay for Monocyte Chemoattractant Protein-1 (MCP1) Biomarker Activity (AID 2283081). The settings on record: primary human HUVEC with PBMC; actives raise or lower the signal. The method in brief:
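HUVEC plus PBMC co-culture (human primary cells, LPS system) exposed to test chemical for 24 h; MCP-1 measured by ELISA. Bidirectional curve fitting against DMSO baseline; parallel SRB total-protein staining flags overt cytotoxicity.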

Assay [12] can be described thus: BSK_LPS_PGE2: BioMAP Diversity Plus: LPS Assay for Prostaglandin E2 (PGE2) Biomarker Activity (AID 2283082). The following applies: primary human HUVEC with PBMC; actives raise or lower the signal. Put shortly:
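HUVEC plus human PBMC co-culture stimulated with LPS; secreted PGE2 quantified by ELISA 24 h after chemical dosing. Activity fitted bidirectionally against DMSO baseline; parallel SRB staining (0.1% SRB after 10% TCA fixation, 560 nm) flags overt cytotoxicity.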

Read-out in assay [13]: Tissue Factor, F3 (gene 2152)
Kind of assay: BSK_LPS_TissueFactor: BioMAP Diversity Plus: LPS Assay for Tissue Factor Biomarker Activity (AID 2283084). The following applies: primary human HUVEC with PBMC; actives raise or lower the signal. Put shortly:
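Human umbilical vein endothelial cells co-cultured with peripheral blood mononuclear cells were dosed and stimulated with LPS. Cell-surface CD142 was quantified by ELISA at 24 h. Activity was fitted bidirectionally against DMSO baseline.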

Read-out in assay [14]: Tumor necrosis factor (Homo sapiens) (UniProt P01375)
Kind of assay: BSK_LPS_TNFa: BioMAP Diversity Plus: LPS Assay for Tumour Necrosis Factor alpha (TNFa) Biomarker Activity (AID 2283085).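 For AC50: TNFa protein level quantified by ELISA in the co-culture.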 The following applies: primary human HUVEC with PBMC; actives raise or lower the signal. The method in brief: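 Human umbilical vein endothelial cells co-cultured with PBMC and stimulated with LPS. TNFa was measured by ELISA 24 h after chemical dosing, fitted bidirectionally relative to DMSO.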

Read-out in assay [15]: Vascular cell adhesion molecule 1 (VCAM1), VCAM1 (gene 7412)
Kind of assay: BSK_LPS_VCAM1: BioMAP Diversity Plus: LPS Assay for Vascular cell adhesion molecule 1 (VCAM1) Biomarker Activity (AID 2283086). The settings on record: primary human HUVEC with PBMC; actives raise or lower the signal. Put shortly: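 Human umbilical vein endothelial cells co-cultured with PBMC and stimulated with LPS; VCAM-1 measured by ELISA 24 h after dosing. Bidirectional curve fitting against DMSO baseline; cytotoxicity tracked in parallel by SRB total-protein staining.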

Read-out in another assay: CD38, CD38 (gene 952)
In words: BSK_SAg_CD38: BioMAP Diversity Plus: SAg Assay for CD38 Biomarker Activity (AID 2283087). The following applies: primary human HUVEC with PBMC; actives raise or lower the signal. The method in brief: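 Human HUVEC plus PBMC co-culture stimulated with superantigen; CD38 measured by ELISA 24 h after chemical dosing. Fluorescence read-out, bidirectional fit against DMSO; cytotoxicity tracked in parallel by SRB and Alamar Blue.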

Read-out in assay [16]: CD40, CD40 (gene 958)
Kind of assay: BSK_SAg_CD40: BioMAP Diversity Plus: SAg Assay for CD40 Biomarker Activity (AID 2283088). The settings on record: primary human HUVEC with PBMC; actives raise or lower the signal. Put shortly:
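Human umbilical vein endothelial cells co-cultured with PBMC; CD40 levels measured by ELISA with fluorescence read-out 24 h after chemical dosing. Gain or loss of signal fitted bidirectionally against DMSO baseline.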

Read-out in the next assay: CD69, CD69 (gene 969)
Kind of assay: BSK_SAg_CD69: BioMAP Diversity Plus: SAg Assay for CD69 Biomarker Activity (AID 2283089). The following applies: primary human HUVEC with PBMC; actives raise or lower the signal. Put shortly: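 Values derive from bidirectional fitting relative to DMSO vehicle. Cells: umbilical vein endothelium plus peripheral blood mononuclear cells, treated 24 h before fluorescent ELISA for CD69.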

Read-out in assay [17]: Macrophage colony-stimulating factor (MCSF), CSF1 (gene 1435)
In words: BSK_LPS_MCSF: BioMAP Diversity Plus: LPS Assay for Macrophage colony-stimulating factor (MCSF) Biomarker Activity (AID 2283083). The settings on record: primary human HUVEC with PBMC; actives raise or lower the signal. Put shortly:
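Human umbilical vein endothelial cells co-cultured with peripheral blood mononuclear cells were exposed to compound for 24 h. M-CSF levels were measured by ELISA, and bidirectional curve fitting used DMSO as the negative control and baseline.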

The text below walks through data of PubChem BioAssay (EPA / NIEHS).

The source made the active and inactive calls. Rule for the calls: active = hit-call score of the fitted dose curve at least 0.9, where 1 is the maximum; inactive = score below 0.9.

As usually defined, the AC50 is the midpoint of the concentration-response curve, whichever way the signal moves.

E-selectin (Homo sapiens), sequence (P16581 whole entry, looked up): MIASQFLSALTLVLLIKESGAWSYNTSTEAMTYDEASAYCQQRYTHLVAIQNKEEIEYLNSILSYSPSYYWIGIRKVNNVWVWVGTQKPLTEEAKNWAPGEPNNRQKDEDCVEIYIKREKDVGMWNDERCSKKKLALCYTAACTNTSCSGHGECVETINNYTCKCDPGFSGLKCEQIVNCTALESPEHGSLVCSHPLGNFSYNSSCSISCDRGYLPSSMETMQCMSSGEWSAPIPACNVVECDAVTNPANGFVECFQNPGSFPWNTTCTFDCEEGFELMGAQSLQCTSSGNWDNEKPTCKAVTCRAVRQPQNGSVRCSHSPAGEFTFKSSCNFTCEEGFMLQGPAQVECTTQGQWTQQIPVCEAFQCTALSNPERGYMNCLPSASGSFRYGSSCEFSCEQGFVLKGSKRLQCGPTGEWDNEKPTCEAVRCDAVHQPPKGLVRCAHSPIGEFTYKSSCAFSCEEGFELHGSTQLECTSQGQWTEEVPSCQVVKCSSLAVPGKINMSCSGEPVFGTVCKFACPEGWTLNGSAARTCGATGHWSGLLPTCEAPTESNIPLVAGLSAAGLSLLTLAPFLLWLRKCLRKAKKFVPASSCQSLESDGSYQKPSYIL
Tumor necrosis factor (Homo sapiens), sequence (P01375 whole entry, looked up): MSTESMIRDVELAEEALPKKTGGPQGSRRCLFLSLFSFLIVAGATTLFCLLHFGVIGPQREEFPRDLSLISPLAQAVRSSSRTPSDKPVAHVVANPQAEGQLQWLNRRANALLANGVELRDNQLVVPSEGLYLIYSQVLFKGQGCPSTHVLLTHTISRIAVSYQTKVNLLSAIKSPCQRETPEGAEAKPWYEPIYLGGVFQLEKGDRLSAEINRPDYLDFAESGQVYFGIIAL

As to `CCCCCCC(C)OC(=O)CCCCC(=O)OC(C)CCCCCC` (stereo not drawn), the outcome in [1] is “inactive”; in [2] it was “inactive”; in [3], “inactive”; in [4] it was “inactive”; in [5], “inactive”; with CD40, CD40 (gene 958) [6], “inactive”. Besides, the outcome in assay [7], in assay [8], in assay [9], in [10], in assay [11] and in assay [12] was inactive. Moreover, the outcome is “inactive” in [13]; “inactive” in assay [15]; “inactive” with CD38, CD38 (gene 952); “inactive” in the assay with CD40, CD40 (gene 958) [16]; “inactive” in the assay with CD69, CD69 (gene 969). Further, the AC50 in assay [14] is 25.3 µM (active).

For `O=C(O)C(F)(F)C(F)(F)OC(F)(F)F`, the outcome in assay [1] was “inactive”; in assay [3] it was “inactive”; in [4] it was “inactive”; in assay [5], “inactive”; with CD40, CD40 (gene 958) [6], “inactive”; in assay [7], “inactive”. Also, the result in assay [8], in assay [9], in assay [10], in assay [11], in assay [12] and in [13] was inactive. In addition, the outcome in assay [14] was “inactive”; in assay [15], “inactive”; with CD38, CD38 (gene 952), “inactive”; with CD40, CD40 (gene 958) [16], “inactive”; in the assay with CD69, CD69 (gene 969) it was “inactive”.

Regarding `O=S(=O)(O)C(F)(F)C(F)(F)C(F)(F)C(F)(F)C(F)(F)C(F)(F)C(F)(F)F`, the outcome in assay [1] is “inactive”; in [3], “inactive”; in assay [4], “inactive”; in assay [5], “inactive”; in the assay with CD40, CD40 (gene 958) [6], “inactive”; in assay [7], “inactive”. The result in [8], in assay [9], in assay [10], in [11], in [12] and in [17] was inactive. Besides, the outcome in assay [13] was “inactive”; in [14] it was “inactive”; in assay [15], “inactive”; with CD38, CD38 (gene 952), “inactive”; with CD40, CD40 (gene 958) [16], “inactive”; with CD69, CD69 (gene 969) it was “inactive”.
